A selection: hits, their analogues and other compounds. The true share with any hit is near 3.1%.
FAS-TE inh = FAS thioesterase (human) inhibition. 0.67% of 360,000 active. inhibition, % at 15 µM. recombinant FAS-TE, OMFH fluorogenic substrate, fluorescence endpoint;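 active = compounds whose normalised, plate-corrected inhibition of enzyme fluorescence in the single-dose primary screen is 50% or more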
ATG4B inh = inhibitors of human ATG4B cysteine protease; Q9Y4P1; ATG4B cleavage of LC3-PLA2, NBD-HPC fluorescence, 1 h; inhibition, % at 8.33 µM; 0.51% of 340,000 active; AID 504462; in the data active = inhibition above about 40%
Calb FLC = C. albicans growth modulation with fluconazole; AID 1979; growth inhibition, % (concentration not given with the values); C. albicans CaCi-2 (fluconazole-resistant clinical isolate) + fluconazole, Alamar Blue growth, 48 h; 0.57% of 300,000 active;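 active = growth inhibition above about 58% in most replicates, limit read from the data, passing the limit was not always enough; inconclusive = exactly half the replicates above a set limit; inactive = most replicates below a set limit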;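 also: all wells also contain fluconazole at 8 µg/ml as a sub-toxic cotreatment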
NadD inh = blocks S. aureus nicotinate mononucleotide adenylyltransferase; inhibition, % at 20 µM; purified NadD enzyme, colorimetric absorbance read-out; 0.78% of 360,000 active; in the data active = inhibition above about 26%
Mot1-301 SUMO = SUMOylation pathway inhibition by Mot1-301 growth rescue; S. cerevisiae Mot1-301 growth rescue, ATP luminescence, 38.5C; percent above DMSO median, 100 means doubled; growth rescue, % at 18.8 µM; 1% of 320,000 active; AID 2716;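 active = every valid replicate shows activation above 250% relative to neutral control wells; inactive = the rest, any valid replicate at or below 250%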
ATG4B confirm = confirmation of human ATG4B inhibitors. inhibition, % at 8.33 µM. ATG4B protease fluorescent substrate cleavage assay. 92% of 320 active. shares compounds with ATG4B inh; in the data active = inhibition above about 39%
PLA2 counter = counter-screen for ATG4B inhibitors: human phospholipase A2 | shares compounds with ATG4B inh | purified PLA2, NBD-C6-HPC fluorescence, 45 min | inhibition, % at 8.33 µM | 66% of 1,600 active; in the data active = inhibition above about 50%
Large screens that a line does not name were inactive (follow-up assays come after a bar, where shown).

CCC1=NN(C(=O)c2cccc([N+](=O)[O-])c2)C(O)(c2ccc(C)cc2)C1 (stereo not given)	ATG4B inh 54 | PLA2 counter 60
Cc1c(Cl)cccc1NC(=S)NCCC(c1ccccc1)c1ccccc1	ATG4B inh 91 | PLA2 counter 93
COc1ccc(/C=C/c2onc(C)c2S(=O)(=O)N2CCC(C(=O)N3CCCCCC3)CC2)cc1	ATG4B inh 40 | PLA2 counter 65
CCC1=NN2C(=N)/C(=C\c3cccn3-c3c(C)cccc3C)C(=O)N=C2S1	ATG4B inh 84 | PLA2 counter 87
Cc1onc(-c2ccccc2Cl)c1C(=O)Nc1nnc(C(C)C)s1	none
Cc1cc(NC(=O)c2cccnc2Cl)ccc1NC(=O)c1cc2ccccc2o1	none
CCc1ccccc1NC(=O)CN1CCN(CC(=O)NCc2ccc(Cl)cc2)CC1	none (no result: Calb FLC)
O=c1oc2ccccc2c2c1cnc1ccccc12	none (no result: Calb FLC, Mot1-301 SUMO)
Cc1ccc(S(=O)(=O)N2[C@@H](c3ccc(C(C)(C)C)cc3)C(C(=O)O)=CC[C@H]2c2cccc(Cl)c2)cc1	ATG4B inh 41 (no result: Calb FLC) | PLA2 counter 61
Cc1ccc2oc(=O)c3cc(C(=O)NCCN4CCN(C)CC4)sc3c2c1	none
O=C1CCCC2=C1C1(CCCCC1)N=C(Nc1nc3ccccc3o1)N2	ATG4B inh 66 | PLA2 counter 76
Cc1cc(/C=C2\Cc3ccccc3C2=O)c(C)n1-c1ccccc1	ATG4B inh 62 | PLA2 counter 62
O=C1COc2ccccc2N1Cc1ccc(Cl)cc1	none
O=C(c1ccc(OC2CCN(C/C=C/c3ccc(F)cc3)CC2)cc1)N1CCCC1	ATG4B inh 42 | ATG4B confirm 64 | PLA2 counter inactive
COc1ccc(C(=O)COC(=O)c2cc(=O)[nH]c3ccccc23)c(OC)c1	none
CCN1C[C@@H]2[C@@H]3C(=O)N(C)C(=O)[C@@H]3[C@](Cc3ccccc3)(C1=O)N2C(=O)c1ccc(Br)cc1	none (no result: Calb FLC, Mot1-301 SUMO)
Cc1cccc(C)c1-n1cccc1/C=C1/C(=N)N2C(=NC1=O)SN=C2S(C)(=O)=O	ATG4B inh 89 | PLA2 counter 90
Cc1nc2c(OCc3ccc(C(F)(F)F)cc3)cccn2c1N(C)Cc1cccs1	none (no result: ATG4B inh, Calb FLC, Mot1-301 SUMO)
Cc1c(Cl)cccc1NC(=S)NCC(C)C	Calb FLC inconclusive
Cc1ccc(OC(=O)N(C)C[C@@H]2OCc3cn(nn3)CCCC(=O)N([C@H](C)CO)C[C@H]2C)cc1	none (no result: ATG4B inh, Calb FLC, Mot1-301 SUMO)
CCN(CC)CCNC(=O)c1c(O)c2c([nH]c1=O)CCCC2	none
CCc1cccc(CC)c1NC(=O)COC(=O)c1ccccc1-c1nc2ccccc2s1	ATG4B inh 66 | PLA2 counter 74
Cc1cccc(NC(=O)c2nc[nH]c2C(=O)NC[C@@H](C)O)c1	none (no result: ATG4B inh, Calb FLC, Mot1-301 SUMO)
Cc1noc(/C=C/c2ccco2)c1S(=O)(=O)N1CCC(C(=O)N2CCc3ccccc3C2)CC1	ATG4B inh 73, NadD inh 47 | PLA2 counter 75
Cc1c(Cl)cccc1NC(=S)NCCC(C)C	ATG4B inh 64 (no result: Mot1-301 SUMO) | PLA2 counter 67
O=C(CCN1C(=O)/C(=C\c2ccccc2)SC1=S)Nc1ccc(C(=O)O)cc1	none
Cc1ccc2c(c1)[nH]c1c(N3CCN(Cc4ccccc4)CC3)ncnc12	ATG4B inh 62 | PLA2 counter 79
Cc1ccc(-c2csc(N/N=C/c3ccco3)n2)cc1	ATG4B inh 41 | PLA2 counter inactive
CCOC(=O)C1=C(C)N(CCCC(=O)O)C(=O)NC1C(CC)CC (stereo not given)	none
CCCCNC(=O)c1sc(=S)n2c1[nH]c(=O)c1ccccc12	ATG4B inh 45 | PLA2 counter inactive
Cc1ccc(-n2cccc2/C=C2/C(=N)N3C(=NC2=O)SN=C3S(C)(=O)=O)cc1Cl	ATG4B inh 65 (no result: Calb FLC) | PLA2 counter 52
Cc1ccc(N2CC(C(=O)NCc3n[nH]c(=O)c4ccccc34)CC2=O)cc1 (stereo not given)	none (no result: Calb FLC)
COc1c2c(c(OC)c3ccccc13)[C@@]1(OC2)O[C@H](CCO)C[C@H](O)[C@H]1O	none (no result: ATG4B inh, Calb FLC, Mot1-301 SUMO)
COc1ccc(CCNC(=O)CN(C)S(=O)(=O)c2cccs2)cc1	none (no result: Calb FLC)
COc1ccc(CNC(=O)C(c2ccc(C)o2)N(C(=O)c2csnn2)c2ccc(C(C)C)cc2)cc1 (stereo not given)	ATG4B inh 43 | PLA2 counter inactive
O=C(NCCc1ccc([N+](=O)[O-])cc1)c1ccccc1	none
CCN(CC)c1ccc(C(NC(=O)C(C)C)c2ccc3cccnc3c2O)cc1 (stereo not given)	none (no result: ATG4B inh, Calb FLC, Mot1-301 SUMO)
FC(F)(F)c1ccccc1NC(=S)N1CCCCCC1	none
COc1ccc2c(c1)[nH]c1c(N3CCN(Cc4ccc5c(c4)OCO5)CC3)ncnc12	ATG4B inh 45 | PLA2 counter 58
O=C(N[C@H]1/C=C\[C@@H](O)CCCC1)OCc1ccccc1	none (no result: Calb FLC, Mot1-301 SUMO)
Cc1cc(C=C2C(=O)c3ccccc3C2=O)c(C)n1-c1ccccc1	ATG4B inh 45 | ATG4B confirm 67 | PLA2 counter inactive
COCc1ccc(C(=O)N2CCCC(Nc3ccc(C(C)C)cc3)C2)s1 (stereo not given)	ATG4B inh 72 | PLA2 counter 76
COc1ccc(C2=NOC(Cn3nc(C(=O)NCc4cccc(Br)c4)cc3-c3ccccc3)C2)cc1 (stereo not given)	ATG4B inh 53 (no result: Calb FLC) | PLA2 counter 59
Cc1ccc(C)c(OCc2cc(C(=O)N3CCc4sccc4C3)no2)c1	ATG4B inh 46 | PLA2 counter 81
FC(F)(F)c1cc(-c2cccs2)nc2cc(-c3cccs3)nn12	none
CCCCCCCCCCC[N+](C)(C)CC/C=C1/c2ccccc2Sc2ccc(Cl)cc21	ATG4B inh 47, Calb FLC 84 | PLA2 counter 52
O=C(O/N=C1/CCSc2ccccc21)c1ccccc1	ATG4B inh 42 | ATG4B confirm 72 | PLA2 counter inactive
CSc1ccccc1OCc1cc(C(=O)N2CCc3sccc3C2)no1	ATG4B inh 72 | PLA2 counter 78
COc1ccccc1Nc1nn2c(=O)c3ccc(C(=O)N4CCCC(C)C4)cc3nc2s1 (stereo not given)	ATG4B inh 46 | PLA2 counter 63
COCc1ccc(C(=O)N2CCCC(Nc3ccc(C(C)C)cc3)C2)o1 (stereo not given)	ATG4B inh 53 | PLA2 counter 59
COC(=O)c1ccc2c(C)c(C3(O)CCCCC3)[nH]c2c1	none (no result: Calb FLC)
CC(C)C[C@H]1CNC(=S)N1C[C@H]1CCCN1C[C@H](Cc1ccc(O)cc1)N1C[C@H](Cc2ccccc2)N(CC2CCCCCC2)C1=S	none (no result: ATG4B inh, Calb FLC, Mot1-301 SUMO)

Screening data as filed in PubChem.
